In PMC5540273 (PLoS ONE, 2017):

Assays:
Conditions in all cases: concentration: 1 μM,replicates: in singlicate; n = 1
MTOR = tested on: MTOR
MUSK = tested on: MUSK
MYLK2 = tested on: MYLK2
MYLK4 = tested on: MYLK4
MYLK = tested on: MYLK
MYO3A = tested on: MYO3A
MYO3B = tested on: MYO3B
NDR1 = tested on: T1, NDR1
T1 construct: gene STK38

NDR2 = tested on: NDR2
NEK10 = tested on: NEK10
NEK11 = tested on: NEK11
NEK1 = tested on: NEK1
NEK2 = tested on: NEK2
NEK3 = tested on: NEK3
NEK4 = tested on: NEK4
NEK5 = tested on: NEK5
NEK6 = tested on: NEK6
NEK7 = tested on: NEK7
NEK9 = tested on: NEK9
NIK = tested on: T2, NIK
T2 construct: gene MAP3K14
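Further: KINOMEscan kinase panel screen.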

SMILES	%Inh (MTOR) [%]	%Inh (MUSK) [%]	%Inh (MYLK2) [%]	%Inh (MYLK4) [%]	%Inh (MYLK) [%]	%Inh (MYO3A) [%]	%Inh (MYO3B) [%]	%Inh (NDR1) [%]	%Inh (NDR2) [%]	%Inh (NEK10) [%]	%Inh (NEK11) [%]	%Inh (NEK1) [%]	%Inh (NEK2) [%]	%Inh (NEK3) [%]	%Inh (NEK4) [%]	%Inh (NEK5) [%]	%Inh (NEK6) [%]	%Inh (NEK7) [%]	%Inh (NEK9) [%]	%Inh (NIK) [%]
O=C(NOCC1CC1)c1cc(Br)c(F)c(F)c1Nc1ccc(I)cc1Cl	26	9	0	0	0	0	20	33	0	0	0	0	0	43	0	0	0	0	0	0
CN(c1ccc2c(c1)nc(NCc1ccc(F)cc1)n2C)c1ccnc(Nc2ccc(CS(C)(=O)=O)cc2)n1.Cl [GW813244]	0	51	0	13	1	0	45	31	0	10	0	0	0	36	0	0	0	0	21	0
CSc1nccc(-c2c(-c3ccc(F)cc3)ncn2CCCN2CCOCC2)n1.Cl [SB-217146]	35	0	0	0	5	21	8	42	26	14	0	0	0	38	0	0	0	8	0	33
CN(c1ccccc1CNc1nc(Nc2ccc3c(c2)CC(=O)N3)ncc1C(F)(F)F)S(C)(=O)=O	21	71	4	2	0	0	0	33	12	0	0	0	0	32	0	0	26	64	53	0
Cn1ccc2ncnc(Oc3ccc(NC(=O)Nc4cccc(C(F)(F)F)c4)c(F)c3)c21	10	99.4	0	7	19	8	49	10	8	7	0	0	15	17	0	7	27	0	0	0
O=C(NCC1CC1)c1ccc(-c2cc(C(=O)NC3CC3)ccc2F)cc1 [GW810445]	21	0	0	0	0	0	8	0	7	0	0	3	0	0	0	0	0	0	0	0
C[C@@H]1CCN(C(=O)N2CCCC2)C[C@@H]1N(C)c1ncnc2[nH]ccc12	8	0	5	3	2	1	0	4	0	30	0	4	0	39	5	0	8	0	0	0
CCN1CCN(CCCC(=O)Nc2n[nH]c3nc(-c4ccc(O)cc4)c(Br)cc23)CC1 [SB-731579]	0	0	98.5	1	0	62	17	0	0	0	0	0	0	18	0	0	0	5	22	27
CC(C(=O)NC1CCN(c2ccnc(Nc3ccc(F)cc3)n2)C1)c1ccc(Cl)cc1 (stereo not drawn) [GSK1379713]	17	6	3	0	0	0	0	15	0	0	25	0	0	0	0	15	0	28	34	11
COc1cccc(OC)c1C(=O)Nc1cccc(-c2nn3ccccc3c2-c2ccnc(Nc3cccc(F)c3)n2)c1 [GSK361065]	0	3	0	0	87	28	13	17	13	0	0	0	4	7	0	10	17	0	0	0
N#Cc1cccc(C(=O)NC2CCN(c3ccnc(Nc4ccc(F)cc4)n3)C2)c1 (stereo not drawn) [GSK1379708]	4	0	0	0	0	4	0	0	41	1	3	0	0	7	11	5	12	0	0	13
Cc1ccc(CC(=O)N2CCc3cc(-c4cn(C)c5ncnc(N)c45)ccc32)cc1 [GSK2634758]	32	0	87	0	0	0	9	18	8	0	59	31	96.9	7	11	45	19	0	20	16
O=C(Nc1ccccc1)c1cccc(Oc2ccc3nccn3n2)c1	14	73	0	0	0	0	0	0	22	0	20	0	2	17	0	12	0	0	0	34
CN1CCN(CCNc2nc3cc(Oc4ccc(NC(=O)Nc5cc(C(F)(F)F)ccc5F)cc4)ccc3[nH]2)CC1.Cl.Cl [GW768504]	0	97.3	6	0	0	0	20	51	7	0	0	0	0	20	0	1	0	0	0	0
FC(F)(F)c1cc(Br)cc(Nc2nccc(-c3cnn4ncccc34)n2)c1 [GW810578]	0	18	1	29	8	9	8	19	13	40	0	0	1	15	2	30	51	60	15	21
Cc1cccc2c(-c3ccncc3)c(-c3ccc(F)cc3)nn12.Cl [GW461487]	0	7	2	0	14	8	0	25	0	14	4	0	0	0	0	16	0	0	15	10
O=c1[nH]cc(-c2ccc(O)cc2)c2sc(-c3ccncc3)cc12 [GSK1033723]	18	0	33	44	26	0	0	38	8	12	23	0	0	0	0	17	0	0	18	0
O=C(Nc1cccc(Oc2ccc3nccn3n2)c1)Nc1cccc(C(F)(F)F)c1	23	51	0	0	0	0	3	0	0	0	0	0	8	7	0	0	0	0	0	27
Nc1nccc(-c2ccc3c(N)n[nH]c3c2)n1 [GSK1034945]	0	9	85	83	21	8	0	0	0	0	0	0	3	9	0	4	0	3	10	0
Cc1nnc(-c2ccc3occ(-c4ccc(S(C)=O)cc4)c3n2)o1 (stereo not drawn)	0	0	6	0	0	0	0	0	0	0	0	0	0	23	0	0	0	0	0	0
CCOC(=O)N1CCC(n2cnc(-c3ccc(F)cc3)c2-c2ccnc(N)n2)CC1 [SB-219952]	66	0	20	21	45	17	0	0	0	0	20	0	0	21	15	26	0	31	23	0

SMILES	%Inh (MTOR) [%]	%Inh (MUSK) [%]	%Inh (MYLK2) [%]	%Inh (MYLK4) [%]	%Inh (MYLK) [%]	%Inh (MYO3A) [%]	%Inh (MYO3B) [%]	%Inh (NDR1) [%]	%Inh (NDR2) [%]	%Inh (NEK10) [%]	%Inh (NEK11) [%]	%Inh (NEK1) [%]	%Inh (NEK2) [%]	%Inh (NEK3) [%]	%Inh (NEK4) [%]	%Inh (NEK5) [%]	%Inh (NEK6) [%]	%Inh (NEK7) [%]	%Inh (NEK9) [%]	%Inh (NIK) [%]
OCCn1cc(-c2cnc3nnn(Cc4ccc5ncccc5c4)c3n2)cn1	52	0	0	0	3	0	0	7	4	0	0	0	6	32	0	0	0	8	0	15
C[C@@H](Oc1cc(-n2cnc3ccc(-c4ccncc4)cc32)sc1C(N)=O)c1ccccc1Cl [GSK483724]	32	28	48	94.9	13	0	0	10	0	12	0	51	86	0	4	72	14	17	76	1
CCNCC(Cc1ccccc1)NC(=O)c1cc(Br)c(-c2ccnc3[nH]ccc23)s1.Cl.Cl (stereo not drawn) [GSK1383280]	8	2	22	86	73	15	0	99.8	52	0	0	79	18	17	0	79	0	0	10	0
Cn1cc(-c2cccc3c(N)c(C(N)=O)nnc23)cn1	0	3	0	81	33	15	23	8	23	48	0	0	15	22	16	6	5	0	0	21
Cc1ccn2nc(-c3ccc(F)cc3)c(-c3ccncc3)c2c1.Cl [GW457859]	8	0	23	0	26	48	0	13	40	0	43	12	0	3	0	0	0	0	4	38
CC(=O)c1c(-c2ccncc2)[nH]c(-c2ccncc2)c1C [GW493036]	0	8	4	7	4	42	0	19	0	0	0	0	0	47	4	19	0	0	27	28
CC(=O)Nc1nc2cnc(Nc3cc(NC(=O)c4cccc(CC(C)(C)C#N)c4)ccc3C)nc2s1	14	2	0	14	42	25	0	0	13	0	0	13	6	30	0	0	13	5	5	0
CC(C)S(=O)(=O)N1CCN(Cc2ccc3c(c2)nc(NC(=O)c2ccsc2)n3C[C@H](O)c2ccccc2)CC1 [GW635815]	14	27	15	0	16	8	0	35	24	2	1	0	0	0	9	8	0	0	1	9
CCCC(=O)Nc1n[nH]c2ncccc12 [SB-601436]	0	0	0	0	2	0	12	9	0	0	4	0	0	0	0	0	0	13	0	10
CS(=O)(=O)c1cccc(CNc2nc(Nc3ccc4c(c3)[C@@H]3C[C@@H]4CNC3=O)ncc2C(F)(F)F)c1	12	26	12	0	12	13	54	85	6	0	0	0	0	23	1	0	19	12	2	26
Cc1n[nH]c2cc(Nc3ccnc(Nc4cccc(CN5CCOCC5)c4)n3)ccc12 [GW682569]	14	15	9	17	21	22	0	25	14	9	17	2	0	20	0	29	0	0	15	0
COc1cccc(CNC(=O)NC2CCN(c3ccnc(Nc4cc(OC)c(OC)c(OC)c4)n3)C2)c1 (stereo not drawn) [GSK1379765]	31	83	11	9	20	27	0	15	0	14	15	0	0	45	31	95.9	0	15	31	30
C[C@@H]1CNc2c(sc3ccc4nc(-c5ccc(O)cc5)ccc4c23)C(=O)N1	0	0	14	10	65	22	93.2	26	0	7	0	0	0	20	0	0	38	11	8	84
C[C@@H](Oc1cc(-n2cnc3cc(-c4ccncc4)ccc32)sc1C(N)=O)c1ccccc1Cl [GSK479719]	6	11	22	0	1	0	0	0	0	0	0	66	96.5	5	21	82	0	12	62	0
Cl.Nc1n[nH]c2cc(-c3ccccn3)ccc12 [GSK2189892]	0	0	5	29	18	0	0	0	0	2	0	0	0	1	0	0	0	0	3	0
COC(=O)Nc1nc2cc(Oc3ccc(NC(=O)Nc4cc(C(F)(F)F)ccc4Cl)cc3)ccc2[nH]1.Cl [GW697465]	19	99.2	6	0	0	11	0	8	0	13	29	0	0	0	3	0	0	0	28	0
CN(c1cccc(CNc2nc(Nc3ccc4c(c3)CC(=O)N4)ncc2C(F)(F)F)c1)S(C)(=O)=O	24	58	74	24	0	0	1	49	0	0	0	0	0	20	0	17	23	0	6	21
Cc1ccc2c(-c3ccnc(Nc4ccc(C(F)(F)F)cc4)n3)cnn2n1 [GW819776]	0	7	9	23	19	0	0	37	10	31	0	0	0	78	9	84	0	2	6	10
Cl.Cl.NC[C@H](CC1CCCCC1)NC(=O)c1ccc(-c2ccnc3[nH]ccc23)s1 [GSK1581428]	14	61	62	99.9	66	0	0	95.8	79	17	0		0	0	14	15	0	1	17	0
C[C@@H]1CNc2c(sc3ccc4nc(-c5ccncc5)ccc4c23)C(=O)N1	50	0	2	11	62	0	27	18	0	7	0	0	0	30	0	0	3	5	0	90.3
